This note sets out measurements from PubChem BioAssay (NCI).

What all share (experiment): NCI-60 one-dose screen, 48 h (100 = growth as untreated, 0 = no growth, -100 = all killed)
Holding throughout (details): 10 µM unless noted

The test system of assay [1] is NCI-H23 lung.
In assay [2] the test system is NCI-H322M lung.
Assay [3] relates to HOP-62 NSCLC.
Assay [4] deals with NCI-H460 lung.
Assay [5] has as its system NCI-H522 lung.
Assay [6] relates to A549/ATCC NSCLC.
Assay [7] concerns 786-0 renal.
Assay [8] relates to COLO 205 colon.
The subject of assay [9] is DU-145 prostate.
Assay [10] concerns HOP-92 NSCLC.

About 83,000 compounds went through this panel and 20% of them were active in at least one assay; those are over-represented in the sample as a whole.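 48-hour exposure, single concentration, 96-well plates; percent growth endpoint where 0 means no net growth. Active: below 10.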 Unmarked numbers belong to inactive results. The source made the active and inactive calls.

Regarding `CC1(C)CC2(C)OC2C2(C1)N=NC(=Nc1ccccc1)O2` (stereo not given), the growth in [1] is 88.9%; in [2], 103%; in assay [3] it was 60.9%; in [4], 79.5%; in [5], 15.1%; in assay [6] it was 54.1%. In addition, the growth in [7] is 36.3%; in assay [8], 73%; in [9], 67.2%.
For the compound `Nc1nc(Nc2cccc(F)c2)nc2ccccc12`, the growth was 38.7% in assay [1]; 47.2% in assay [2]; 65.7% in assay [3]; -2.46% (active) in assay [10]; 51.5% in assay [5]; 46.3% in assay [6]. For the same compound, the results for the growth in assay [7], in [8] and in assay [9] were 46.5%, -54.1% (active) and 67.9%, respectively.
With `COC(=O)C1=Nc2ccc(F)cc2/C1=C/c1sc(=S)[nH]c1O`, the growth in assay [1] is 28.6%; in assay [2], 29%; in [3] it was 18.6%; in [4], 3.2% (active); in [5], -33.3% (active); in assay [6] it was 17.7%. Further, the results for the growth in [7], in assay [8] and in [9] were 9.99% (active), -2.37% (active) and 11.9%, respectively.
Turning to `O=c1cc(-c2ccccc2)oc2cc(OCc3cn(Cc4ccc(F)cc4)nn3)cc(OCc3cn(Cc4ccc(F)cc4)nn3)c12`, the growth in assay [1] was 29.2%; in assay [2], 43.5%; in [3], 12.4%; in assay [4], 2.98% (active); in assay [5], 17.6%; in [6], 23.2%. Besides, the values for the growth in assay [7] and in assay [9] were 1.13% (active) and 40%, respectively.
Take `Cn1c(C(=O)c2cccc3ccccc23)nc2ccccc21`: the growth in assay [1] was 19.4%; in assay [2], -2.65% (active); in assay [3], 18.6%; in assay [4], 3.61% (active); in [5], -4.82% (active); in [6], 3.42% (active). The growth in assay [7] is 5.77% (active); in [8], 12.9%; in assay [9], 18.3%.
On to `O=C(Nc1ccc(N2CCNCC2)cc1)c1[nH]ncc1Nc1ncnc2sc3c(c12)CCC3`, for which the growth in assay [1] is -68.6% (active); in assay [2], -33.2% (active); in assay [3], -76.2% (active); in [4], -81.8% (active); in [5], -50.3% (active); in assay [6], -71.4% (active). The growth was -81.4% (active) in assay [7], -77.2% (active) in [8] and -92.4% (active) in assay [9].
Consider `O=C1c2ccc3c4c(ccc(c24)C(=O)N1CCCCO)C(=O)N(CCCCO)C3=O`, for which the growth is 80.5% in [1]; 90.9% in assay [2]; 83.9% in assay [3]; 89.6% in assay [4]; -13.4% (active) in assay [5]; 45.6% in assay [6]. In addition, the growth in assay [7] was 67.8%; in assay [8], 5.81% (active).
As to `NS(=O)(=O)c1ccc(CCN=C=S)cc1`, the growth in assay [1] is 32.7%; in assay [2] it was 85.2%; in assay [3], 101%; in assay [4] it was 56.7%; in [5], -69.8% (active); in [6] it was 71.5%. Besides, the growth in [7] is 20.8%; in [8], -36.7% (active); in assay [9], 6.92% (active).
Consider `COc1cc(NC(=O)CCSc2nc3ccccc3c(=O)n2CCc2ccccn2)cc(OC)c1OC`, for which the growth in assay [1] was 88.3%; in [2] it was 88.8%; in [3] it was 85.7%; in assay [4], 83.5%; in assay [5], 25%; in assay [6], 84%. The values for the growth in [7], in assay [8] and in assay [9] were 84.3%, 115% and 103%, respectively.
For `CCOC(=O)c1cc2c(n1Cc1ccccc1)-c1oncc1CCC2`, the growth is 88.3% in assay [1]; 107% in [2]; 77.9% in assay [3]; 97.3% in [4]; 61.4% in [5]; 59.2% in assay [6]. The figures for the growth in assay [7], in assay [8] and in [9] were 102%, 69% and 114%, respectively.
As for `O=Nc1c(O)ccc2ccccc12.O=Nc1c(O)ccc2ccccc12.O=Nc1c([O-])ccc2ccccc12.[Fe+3]`, the growth in assay [1] is 87%; in assay [2] it was 104%; in [3] it was 87.6%; in [10], 94.5%; in [5], 103%; in assay [6], 106%. The growth in [7] was 115%; in assay [8], 103%; in assay [9], 125%.
For the compound `O=C(/C=C/c1ccc(C(F)(F)F)cc1)c1ccc(Nc2nc(NCCO)nc(N3CCOCC3)n2)cc1`, the growth in assay [1] is 39.4%; in assay [2], 40.5%; in [3], 33%; in assay [10], 64%; in assay [5], 45.6%; in [6], 13.1%. For the same compound, the growth in assay [7] was -2.96% (active); in assay [9], 13%.
Consider `CCC1=C[C@]2(C3CC(=O)N(c4ccccc4)C3=O)CC(C(C)(C)C)C[C@@H]2[C@@H]2C(=O)N(c3ccccc3)C(=O)[C@H]12` (stereo not given in full), for which the growth in [1] was 95.2%; in assay [2], 69.3%; in assay [3] it was 82.1%; in assay [10], 84.5%; in assay [5], 57.3%; in [6], 68.7%. For the same compound, the growth in [7] is 83.8%; in [8], 93.3%; in assay [9], 92%.
With `CCOC(=O)C1(C(=O)OCC)N=C(c2ccccc2)C=C1c1ccccc1`, the growth is 86.4% in [1]; 103% in assay [2]; 105% in assay [3]; 64.4% in [5]; 86.7% in [6]; 96% in [7]. Besides, the growth in [8] was 99.9%; in assay [9], 106%.
In the case of `COc1ccc(-n2c(C(O)c3ccccc3)n[nH]c2=S)cc1` (stereo not given), the growth in assay [1] is 101%; in [2] it was 102%; in [3], 92.5%; in [5] it was 89.7%; in assay [6], 102%; in assay [7], 99.1%. For the same compound, the growth in assay [8] was 110%; in assay [9], 113%.
Regarding `CCN(CC)c1cc(C)c2cc(NC(=O)c3cccc(OC)c3)ccc2n1`, the growth in [1] is 85%; in [2], 109%; in [3], 107%; in [10], 29.1%; in [5], 93.4%; in assay [6], 80%. Besides, the growth in [7] was 70%; in assay [8], 89.7%; in [9], 92.9%.
Consider `O=c1oc2ccc(Br)cc2c(=O)n1-c1ccc(Cl)cc1F`, for which the growth in [1] was 2.82% (active); in assay [2], 5.97% (active); in [3], 2.2% (active); in assay [10], -12.6% (active); in [5] it was -1.53% (active); in assay [6] it was 8.23% (active). In addition, the growth in assay [7] is -1.15% (active); in assay [8] it was 21.5%; in assay [9], 16.4%.
For the compound `O=C(Nc1ccc(F)cc1F)c1cc(Br)ccc1O`, the growth in [1] is -12.6% (active); in [2], 0.898% (active); in assay [3] it was -8.56% (active); in [10], -25.6% (active); in assay [5], -12.2% (active); in assay [6], 5.78% (active). In addition, the values for the growth in [7], in [8] and in assay [9] were 3.19% (active), 7.66% (active) and 13.2%, respectively.
Consider `FC(F)(F)c1cccc(Nc2nc3ccccc3nc2Nc2cccc(C(F)(F)F)c2)c1`, for which the growth is 39.7% in assay [1]; -28% (active) in [2]; 2.35% (active) in [3]; 6.66% (active) in assay [10]; -57.1% (active) in assay [5]; 3.08% (active) in assay [6]. The growth was -75.3% (active) in [7], -87.2% (active) in [8] and -1.33% (active) in assay [9].
With `CN1CCN(Cc2ccc(NC(=O)c3[nH]ncc3Nc3cc(OC4CCCC4)ncn3)cc2)CC1`, the growth in assay [1] was 45.8%; in [2], 45.9%; in [3], 55.4%; in assay [10], 14.9%; in [5], 26.2%; in [6], 8.79% (active). The growth in assay [7] was 20.9%; in assay [8] it was 7.6% (active); in assay [9], 37.9%.
For the compound `COC(=O)/C(=C\c1c(C)[nH]c2ccccc12)S(=O)(=O)c1ccccc1`, the growth in assay [1] is 18.6%; in assay [2] it was 47.5%; in [3], 29.8%; in assay [10], 21.5%; in assay [5], 31.9%; in assay [6], 23.7%. Moreover, the growth is 48% in [7], 31.8% in assay [8] and -53.4% (active) in [9].
Consider `O=S1(=O)N(Cc2ccccc2)[C@@H](Cc2ccccc2)C2O[C@H]2[C@H](Cc2ccccc2)N1Cc1ccccc1` (stereo not given in full), for which the growth in [1] is 37.6%; in assay [2], 84.9%; in [3], 53.6%; in [10] it was 114%; in [5] it was 49.3%; in [6], 44.1%. Also, the figures for the growth in assay [7] and in assay [9] were 40.6% and 34.3%, respectively.
On to `O=C1NC(=O)C(=Cc2cn(Cc3cn(Cc4ccc(Cl)cc4Cl)nn3)c3ccccc23)C(=O)N1`, for which the growth is 81.4% in assay [1]; 92.4% in assay [2]; 94.3% in assay [3]; 92.6% in [10]; 77.7% in assay [5]; 101% in assay [6]. The values for the growth in assay [7], in assay [8] and in [9] were 106%, 122% and 98.9%, respectively.
As for `CCCCc1ccc(NS(=O)(=O)c2cc3c4c(c2)CCN4C(=O)CC3)cc1`, the growth is 21.2% in assay [1]; 32.7% in assay [2]; 8.96% (active) in assay [3]; 3.41% (active) in [10]; 13.9% in assay [5]; 10.6% in [6]. The growth was -1.95% (active) in assay [7], 14.5% in assay [8] and 16.4% in assay [9].
